ALDH1A1 inh: qHTS Assay for Inhibitors of Aldehyde Dehydrogenase 1 (ALDH1A1); Aldehyde dehydrogenase 1A1 (Homo sapiens), P00352; Purified ALDH1A1, NADH fluorescence, propionaldehyde substrate; Potency, µM (titrated, usually from 75.3 µM), hits mostly inhibitors; hit rate 7.3% among 220,000; AID 1030, 2008
Target sequence (P00352 whole entry, looked up): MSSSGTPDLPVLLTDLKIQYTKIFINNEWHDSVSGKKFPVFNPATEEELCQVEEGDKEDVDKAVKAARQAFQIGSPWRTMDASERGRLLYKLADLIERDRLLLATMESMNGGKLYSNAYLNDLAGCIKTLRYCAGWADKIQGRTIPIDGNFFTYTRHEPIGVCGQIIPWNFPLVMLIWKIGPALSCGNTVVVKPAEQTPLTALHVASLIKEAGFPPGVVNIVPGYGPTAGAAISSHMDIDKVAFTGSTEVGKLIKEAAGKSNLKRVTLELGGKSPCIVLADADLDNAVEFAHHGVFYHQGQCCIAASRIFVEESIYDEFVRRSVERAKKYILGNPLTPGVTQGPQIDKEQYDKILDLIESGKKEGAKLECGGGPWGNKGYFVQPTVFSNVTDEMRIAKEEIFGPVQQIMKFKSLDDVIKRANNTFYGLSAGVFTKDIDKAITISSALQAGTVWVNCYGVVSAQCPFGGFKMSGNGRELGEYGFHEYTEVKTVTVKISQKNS
HPGD block: qHTS Assay for Inhibitors of HPGD (15-Hydroxyprostaglandin Dehydrogenase); AID 894, 2007; 15-hydroxyprostaglandin dehydrogenase [NAD(+)] (Homo sapiens), P15428; hit rate 4.3% among 150,000; Potency, µM, actives largely listed as inhibitors; purified HPGD, NADH fluorescence kinetic, PGE2 substrate
Target sequence (P15428 whole entry, looked up): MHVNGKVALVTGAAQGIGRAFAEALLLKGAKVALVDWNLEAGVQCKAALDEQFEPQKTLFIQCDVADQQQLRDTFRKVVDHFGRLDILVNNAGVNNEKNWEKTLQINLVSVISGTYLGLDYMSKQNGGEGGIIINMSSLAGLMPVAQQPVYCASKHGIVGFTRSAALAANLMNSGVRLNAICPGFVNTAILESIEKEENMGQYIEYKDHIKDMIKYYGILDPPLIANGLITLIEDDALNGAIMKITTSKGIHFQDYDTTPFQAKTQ
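20 nM HPGD preincubated 15 min at room temperature with compound in 50 mM Tris-HCl pH 8, 0.01% Tween 20. Started with 1 mM NAD+ and 30 uM prostaglandin E2; NADH fluorescence (360/450 nm) read 5 times over 30-s intervals, last minus first.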
LMNA splice mod: qHTS Assay for Modulators of Lamin A Splicing; hit rate 0.01% among 200,000; Potency, µM (series often up to 46.1 µM), usual class: inhibitors; AID 1487, 2009; HeLa LMNA splicing GFP/RFP minigene ratio, 48 h; active means well fitted inhibition curve with a large enough effect in the signal ratio, with a control signal flat, not every such curve was filed as active; inconclusive means small, poorly fitted or top-dose-only effect, or effect the other way, or a change in a side signal; the % refers to the signal ratio
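S3 HeLa stable clones carrying a lamin A-EGFP splicing minigene plus DsRed2 were seeded at 600 cells/well in Opti-MEM with 2% FBS, pin-dosed and incubated 48 h at 37°C. Acumen cytometry (488 nm) gave the GFP/RFP total-intensity ratio.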
HttQ103 aggreg: qHTS Multiplex Assay to Identify Dual Action Probes in a Cell Model of Huntington: Aggregate Formation (GFP). hit rate 1.1% among 220,000. Potency, µM (titrated, usually from 46.1 µM), usual class: inhibitors. PC12 HttQ103-GFP aggregates, Acumen cytometry, 40 h; active means well fitted curve in the direction sought with a large enough effect; inconclusive means small, poorly fitted or top-dose-only effect, or another doubt; inactive means no such curve, though single readings can be large; an effect the other way counts as inactive or inconclusive; further: nearly all actives have a fitted effect of over 60% in size
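PC12/HTTQ103-GFP, ecdysone-inducible; teb 100 nM; cpd qHTS titration; GFP aggregates read on laser cytometer, Ex 488/Em 500-530 nm.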
KDM4E inh: qHTS Assay for Inhibitors of Human Jumonji Domain Containing 2E (JMJD2E); Lysine-specific demethylase 4E (Homo sapiens), B2RXH2; JMJD2E catalytic domain, FDH-coupled NADH fluorescence (FDH is formaldehyde dehydrogenase); Potency, µM (series often up to 57.1 µM), most hits filed as inhibitors; hit rate 1.6% among 230,000; further: nearly all actives have a fitted effect of over 50% in size
HTT cytoprotect: qHTS Multiplex Assay to Identify Dual Action Probes in a Cell Model of Huntington: Cytoprotection (ATP); PC12 HTT-Q103 induced, cytoprotection, ATP luminescence, 40 h; Potency, µM (top dose mostly 56.4 µM), most hits filed as activators; hit rate 0.14% among 230,000; AID 1471, 2008; active means well fitted curve in the direction sought with a large enough effect; inconclusive means small, poorly fitted or top-dose-only effect, or another doubt; inactive means no such curve, though single readings can be large; an effect the other way counts as inactive or inconclusive; further: nearly all actives have a fitted effect of over 45% in size
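PC12 cells stably carrying ecdysone-inducible Htt exon 1 (Q103)–GFP were induced with 100 nM tebufenozide (final) alongside library compounds in a dose series. Cytoprotection was scored as retained ATP by ATPlite luminescence.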
Numbers stand for hits; – = inactive; ? = inconclusive; · = no result shown; [ ] = dose if it differs, or a comment. This is a sample that favours compounds with a hit; in the whole collection about 9.2% have one here. Unless noted, the call rests on the fitted dose curve; in most records, active means well fitted inhibition curve with a large enough effect (not every such curve was filed as active); inconclusive means small, poorly fitted or top-dose-only effect, or another doubt; inactive means no such curve, though single readings can be large or run the other way.

SMILES	ALDH1A1 inh	HPGD block	LMNA splice mod	HttQ103 aggreg	KDM4E inh	HTT cytoprotect
O=C1N(CCCCN2C(=O)C3(OCCO3)c3ccccc32)c2ccccc2C12OCCO2	–	–	–	–	–	–[10 µM]
COc1ccc(N(C(=O)c2ccco2)S(=O)(=O)c2ccc(F)cc2)cc1	–	28µM	–	–	–	–[1.9 µM]
Cn1c(=O)c2c(nc(NCc3ccco3)n2C)n(C)c1=O	–	–	–	–	–	–
CC(C)C[C@@H](NC(=O)[C@@H](O)[C@H](N)Cc1ccccc1)C(=O)O	–	–	·	·	·	?
COC(=O)CCCC1=CC2=C(c3ccccc3)C(=O)C(C)(OC(=O)C3CCCC3)C(=O)C2=CN1CCCOC(C)C (centres undefined)	?	–	–[9.22 µM]	·	3.5µM	–[10 µM]
Fc1ccc(Nc2ccnc(-c3ccoc3)n2)cc1	32µM	·	?	·	·	–
COCCNC(=O)CN(c1ccc(C)cc1)S(=O)(=O)c1ccc(SC)cc1	–	–	–	–	–	–
Cc1ccccc1OCC(=O)Nc1ccc(OCc2cc(=O)n3ccccc3n2)cc1	·	·	–	·	·	·
Cc1cc(NC(=O)c2ccc3c(c2)C(=O)N(C2CCCCC2)C3=O)no1	–	–	–	–	–	–
O=C1CC(N2CCN(c3ccc(F)cc3)CC2)C(=O)N1c1ccc2c(c1)OCO2 (centres undefined)	19µM	·	·	–	–	–
N=C1SC(CC(=O)Nc2ccc([N+](=O)[O-])cc2)C(=O)N1c1ccccc1 (centres undefined)	?	·	·	–[9.22 µM]	–	–[10 µM]
CCN(CC)S(=O)(=O)c1ccc2c(c1)c(=O)c(C(=O)NCc1cccs1)cn2C	11.2µM	–	–	–	–	·
O=C(c1ccco1)N1CCC2(CCN(Cc3cc(C(F)(F)F)cc(C(F)(F)F)c3)CC2)CC1	?	–	·	·	·	–
COc1ccc(-c2cc(CNC(=O)CN(C)Cc3ccccc3)on2)cc1	–	25µM	?	–	–	–
COc1ccc(OC)c(NC(=O)CN2C(=O)C3(OCCCO3)c3ccccc32)c1	?	–	–	–	–	–[0.074 µM]
Cc1c(Cl)cccc1-c1ccc(CNc2ccc3[nH]c(=O)[nH]c3c2)o1	·	·	–	·	·	·
Cc1ccc2c(c1)C(CCN)C(=O)N2Cc1ccccc1 (centres undefined)	32µM	–	–	–	–	–
Cc1ccccc1C(=O)NNC(=O)CSc1nc2ccccc2c(=O)[nH]1	·	·	·	–[9.22 µM]	–	–[10 µM]
COc1ccc(CCN2C(=O)CC(N3CCOCC3)C2=O)cc1OC (centres undefined)	?	–	–	–	–	–[10 µM]
Cc1ccc(S(=O)(=O)NCCc2cn3ccsc3n2)c(C)c1	·	·	–	·	·	·
COc1ccc2c(Cl)c(C(=O)N/N=C3\CCCC(=O)C3)sc2c1	4.47µM	·	·	–	17.8µM	–
c1cn(-c2ncnc3ccc(-c4ccoc4)cc23)cn1	?	·	?	·	·	2.51µM
C#CCCCO/N=C1/[C@H]2O[C@@H]2[C@@H](O)[C@H]2[C@H]1CCn1c(=O)n(C)c(=O)n12	–[13.5 µM]	·	·	·	·	–[10 µM]
Cc1ccc(CN2C(=O)N/C(=C/c3ccc(-c4ccc(C(=O)O)cc4)o3)C2=O)cc1	·	·	·	–[9.22 µM]	?	–[10 µM]
Cc1ccc(-c2nn(-c3ccccc3)cc2C(=O)N2CCOCC2)cc1C	10µM	·	–	–	–	–
SMILES	ALDH1A1 inh	HPGD block	LMNA splice mod	HttQ103 aggreg	KDM4E inh	HTT cytoprotect
CC1CCCN(S(=O)(=O)c2ccccc2[N+](=O)[O-])C1 (centres undefined)	–	–	–	–	–	–[10 µM]
CCC(=O)N(CCC(c1ccc(C)cc1)c1ccco1)Cc1ccco1 (centres undefined)	22.4µM	·	·	–[9.22 µM]	–	–[10 µM]
Cc1c(Cl)c([N+](=O)[O-])nn1CCCC(=O)Nc1sc2c(c1C(N)=O)CCC(C)C2 (centres undefined)	–	5µM	–	?	–	–[10 µM]
CC(C)c1ccc(NC(=O)C2CC(=O)N=C(N)S2)cc1 (centres undefined)	17.8µM	–	–	–	–	–
CSc1nc2c(c(=O)[nH]1)CCCC2	–	–	–	–	–	–
COc1ccccc1NC(=O)CN1C(=O)C2(OCCCO2)c2ccccc21	22µM	–	–	–	–	–
COc1cc(OC)c(NS(=O)(=O)c2cc(-c3cnc(C4CC4)o3)ccc2C)cc1Cl	·	·	–	·	·	·
COCCCNC(=O)Cn1c(=O)nc(-c2ccccc2)c2ccccc21	·	·	–	·	·	·
CC(Oc1ccc(C(=O)c2ccccc2)cc1)C(=O)Nc1ccc(S(N)(=O)=O)cc1 (centres undefined)	10µM	?	?	–	–	–[10 µM]
CC(=O)O[C@H]1C[C@@]2(C)[C@H](C[C@@H](O)[C@H]3[C@@]4(C)CC[C@@H](O)[C@@H](C)[C@H]4CC[C@@]32C)C1=C(CCC=C(C)C)C(=O)O	–	–	–	–	–	–
O=C(O)c1sccc1S(=O)(=O)Nc1ccc(Cl)cc1	–	–	·	·	–	–
CCSc1ccccc1C(=O)NCc1ccc2c(c1)OCO2	?	1.41µM	–	–	–	–
O=S(=O)(c1ccccc1)N(C1=NCCS1)S(=O)(=O)c1ccccc1	8.91µM	–	–	–	–	–
O=C(O)c1ccc(NC(=S)NC(=O)c2ccc(-c3ccccc3)cc2)cc1	8.91µM	·	·	–	–	–
COc1ccc(N(Cc2cccs2)C(=O)c2ccco2)cc1	·	·	–	·	·	·
N#Cc1cccc(NC(=O)CSc2ccc3c4c(cccc24)C(=O)c2ccccc2-3)c1	17.8µM	–	–	7.94µM	–	–
COc1ccc(NC(C)c2cc(Cl)ccc2O)cc1 (centres undefined)	22µM	?	–	–	?	–[0.074 µM]
O=C(O)[C@@H]1CCCN1Cc1cc2ccccc2c2ccccc12	–[13.5 µM]	–	·	·	·	–[10 µM]
CCN1C(=O)C(CC(=O)Nc2ccc(Br)cc2)N(CCCc2ccccc2)C1=S (centres undefined)	13µM	–	?	?	–	–
CCN(CC)S(=O)(=O)c1ccc2oc(C(=O)N3CCCCCC3)c(C)c2c1	12.6µM	7.08µM	?	?	–	–
Cc1nnc(SCC(=O)N2CC(=O)Nc3ccccc32)n1C	–	–	–	–	–	–[10 µM]
C=C1SC(Nc2c(C)cc(C)cc2C)=NC12CCCCC2	·	·	·	–[9.22 µM]	–	–[10 µM]
CCOn1c(=O)c(-c2cccc([N+](=O)[O-])c2)[n+]([O-])c2ccccc21	?	?	–	–	–	–[10 µM]
CCOC(=O)C1CCCN(C(=O)c2ccco2)C1 (centres undefined)	8.9µM	–	–	–	–	–
N#CC1=C2SCN(Cc3ccco3)CN2C(=O)CC1c1cccc2ccccc12 (centres undefined)	?	?	–	–	?	–[0.074 µM]
CCOC(=O)c1c(N)sn(-c2ccccc2C)c1=S	3.5µM	11µM	–	–	–	–
O=C(CCNS(=O)(=O)c1cccc2nonc12)N1CCN(c2cccc(Cl)c2)CC1	2µM	–	–	–[9.22 µM]	–	–
